Assay results reported in the supplement of paper PMC9844399.
Where a name gives a salt, the structure may show the parent alone.

Test system: HeLa
Assay: nuclear count per well, robust Z-score vs DMSO; higher = more cells (less toxicity)
Details: 10 µM; 6 h
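Further: Hoechst-stained nuclei counted by automated confocal imaging of four fields per well in 384-well plates, with the robust Z-score based on the per-plate DMSO median and robust SD.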

How did the “nuclear count per well” value turn out when `CC(C)C[C@H](NC(=O)[C@H](Cc1ccccc1)NC(=O)c1cnccn1)B(O)O` [Bortezomib] was run?
The value was -2.87.

With `CCCC[C@@H](C=O)NC(=O)[C@H](CC(C)C)NC(=O)OCc1ccccc1` [Calpeptin] as the compound, how does the “nuclear count per well” value read?
Its value is 0.364.

With `CCN1CC(CCN2CCOCC2)C(c2ccccc2)(c2ccccc2)C1=O` (centres undefined) as the compound, how does the “nuclear count per well” value read?
The value was 0.0687.

`CC1(C)S[C@@H]2[C@H](NC(=O)COc3ccccc3)C(=O)N2[C@H]1C(=O)O` [Penicillin V Potassium Salt] was tested. Which “nuclear count per well” value did it give?
Its value is 1.15.

With `O=C1CCc2c(ccc3ccccc23)O1` [Splitomycin] as the compound, how does the “nuclear count per well” value read?
The value was 0.693.

For `COc1cc2nc(N3CCN(C(=O)c4ccco4)CC3)nc(N)c2cc1OC` [Prazocin], which “nuclear count per well” value is on record?
The value was 0.533.

With `Cc1ccc(N(CC2=NCCN2)c2cccc(O)c2)cc1` [Phentolamine hydrochloride] as the compound, how does the “nuclear count per well” value read?
Its value is 0.226.

Which “nuclear count per well” value does the source give for `CCCCCC#CCC#CCC#CCC#CCCCC(=O)O` [5,8,11,14-Eicosatetraynoic acid] here?
Its value is -0.123.

With `CS(=O)(=O)CCNCc1ccc(-c2ccc3ncnc(Nc4ccc(OCc5cccc(F)c5)c(Cl)c4)c3c2)o1` [Lapatinib Ditosylate] as the compound, how does the “nuclear count per well” value read?
Its value is 0.113.

`CC(C)(S)[C@@H](N)C(=O)O` [Penicillamine (D-Penicillamine)] was tested. Which “nuclear count per well” value did it give?
The value was 0.74.

`Nc1ccc(O)c(C(=O)O)c1` [Mesalamine (5-Aminosalicylic Acid)] was tested. Which “nuclear count per well” value did it give?
The value was 0.164.

How did the “nuclear count per well” value turn out when `CNCCCC12CCC(c3ccccc31)c1ccccc12` was run?
The value was 0.319.

For `CCCCCCCN(CC)CCCC(O)c1ccc(NS(C)(=O)=O)cc1` (centres undefined) [Ibutilide Fumarate], which “nuclear count per well” value is on record?
The value was 0.0965.

With `CCCCc1nc(Cl)c(CO)n1Cc1ccc(-c2ccccc2-c2nnn[nH]2)cc1` [Losartan Potassium] as the compound, how does the “nuclear count per well” value read?
Its value is 0.214.
